# Over roughly 16,000 sequences, “Z-score” has its median near -0.37; the highest 2% begin near 3.1. Shown is part of a subset that was picked to be rich in the highest values.
# Tested on: RBM10 RRM1-ZnF-RRM2 (GST-tagged construct)
# Experiment: RNAcompete 7-mer binding Z-score; higher = stronger binding preference
# Description: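 RNAcompete: 20 pmol GST-tagged RBM10 RNA-binding constructs were incubated with a designed RNA pool of about 241,000 sequences up to 41 nt (1.5 nmol) on glutathione beads for 30 min at 4 °C and washed. Bound RNAs were identified by microarray hybridisation. Each RNA 7-mer is scored by a one-sided Z-score of its enrichment, computed over probes that contain the 7-mer within longer pool sequences.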
row,Sequence,RNAcompete 7-mer binding Z-score
1,AGGGGAC,1.97
2,GACCCCC,-0.551
3,AGGGUGC,2.43
4,AUGGGAU,3.25
5,UUUGCAA,-0.602
6,UAAUAGG,0.742
7,GAUCGCU,-0.697
8,GCAGGGA,2.94
9,UGGGGUG,4.14
10,UCUCCCA,-0.697
11,UAGUGGA,1.52
12,UUAGCGC,-0.617
13,GGGGGGG,2.58
14,GAGGGGA,3.29
15,AGGGUGU,3.03
16,GGAAAUC,0.931
17,GGUAUGU,1.33
18,GGUAAAG,3.35
19,GGAAGGA,4.61
20,UAGAAGA,0.348
21,CGUUUGC,-0.766
22,CGUGGUG,1.44
23,GUGGAGU,2.86
24,AUGCAUC,-0.362
25,GGAUAGA,2.48

row,Sequence,RNAcompete 7-mer binding Z-score
1,UGGUUAG,1.94
2,GGUGGAU,2.46
3,CCGGCAC,-0.388
4,GGAAAAA,1.95
5,UAAAGCC,-0.661
6,CCUACGG,-0.446
7,GGGAUGU,2.88
8,AAGGAGG,4.62
9,CAAAGAU,-0.282
10,AUGCUAU,-0.65
11,GGUUAGU,1.6
12,CGGCUGA,-0.0306
13,GGAUAGC,2.07
14,UGGGGUC,2.62
15,ACGGGGC,2.37
16,CAUGGAA,1.36
17,UAGGGAA,3.46
18,AAAGAAC,-0.0343
19,GUGGAAG,3.47
20,GAUAUAG,0.734
21,CGAUAUC,-0.5
22,GAAUGGC,1.68
23,AGGGAGU,3.13
24,CGGUGGA,2.27
25,GAGUGUU,0.432

row,Sequence,RNAcompete 7-mer binding Z-score
1,AGAGCGA,0.581
2,CGAGGGG,3.29
3,UAUGGGC,1.64
4,AGUGGAC,1.44
5,GUAAGGG,3.65
6,CCGUUGG,0.228
7,UGAAUGG,2.22
8,ACGACGA,-0.384
9,AGAGAGG,1.58
10,CAUGAGG,1.35
11,AGGGUUC,0.996
12,AGGUAGG,3.72
13,ACCAGGC,-0.136
14,AGUGGGA,4.3
15,CUUCUCA,-0.981
16,GGCAAAG,1.95
17,AGUGGAU,2.33
18,AGGGGGU,3.03
19,AUAUACC,-0.628
20,CACAGGG,2.49
21,GAAUGGA,3.56
22,UGUGGGA,2.96
23,CGAGGGU,3.55
24,AAGGUAU,2.03
25,AUCAGCA,-0.395

row,Sequence,RNAcompete 7-mer binding Z-score
1,UAUCAAU,-0.46
2,AAGGGCA,3.44
3,UUCAAUA,-0.151
4,UAUGGGU,2.81
5,CAGGAGA,2.02
6,UUCCAGC,-0.715
7,GGAUAGG,4.1
8,AAGGGAA,4.17
9,ACAAGGA,1.94
10,UCAAUGG,1.28
11,GUAGGUG,3.25
12,GCGUAGG,2.21
13,AGACCGG,-0.366
14,UAGGGAG,3.15
15,GUGGGUG,3.76
16,GUAAGGC,2.12
17,CGGAAGA,0.862
18,ACGGUAC,0.472
19,AGGGGUU,2.42
20,AUAGGCG,1.16
21,CUGCUCU,-0.923
22,GGGGAUC,2.27
23,AAGAGGG,3.05
24,AGAGGGA,2.16
25,AUACACA,-0.187

row,Sequence,RNAcompete 7-mer binding Z-score
1,GUUCUAC,-0.759
2,AUGGAGU,2.24
3,AGAUAGG,2.87
4,CGGAAGG,2.53
5,ACUAGAA,-0.187
6,AGUGGUG,2.24
7,AGUAAGA,0.541
8,CCGCUAC,-0.868
9,ACGAGGU,1.36
10,GAAGGUG,4.37
11,UGGGACG,2.27
12,AAUGGAA,3.27
13,CCAUUGG,-0.53
14,GAGGGUU,2.88
15,GCAGGGU,3.35
16,CGAAGUU,-0.235
17,GCAAGGG,3.28
18,GUCCAAA,-0.424
19,GGAUGGU,3.73
20,GCGGGAA,2.5
21,CCGGUGC,-0.136
22,GAUCCAG,0.0641
23,GCGGGAU,2.38
24,AGAGGGC,1.02
25,AGGUGGG,3.44

row,Sequence,RNAcompete 7-mer binding Z-score
1,UCGUGCG,-0.027
2,UUGGGUC,1.03
3,CGCGAGG,0.833
4,UUCCGGG,0.341
5,CGUGAGG,1.73
6,UGCGGUC,-0.00512
7,AGGAUGG,3.4
8,AGUAUGC,0.0204
9,UAGGUAA,1.96
10,AGGGUUU,2.4
11,AAUUCAC,-0.643
12,UGGUGGG,4.04
13,ACUUUGG,-0.351
14,AGGAAGU,1.21
15,AACCCUU,-1.03
16,CUAUGGG,1.08
17,GGAGGUA,3.82
18,UGGGUAC,2.59
19,CGCCUGG,-0.482
20,AAAGGGA,4.13
21,GUAAAAG,0.767
22,GGGUGGA,4.54
23,AGGAGGU,2.71
24,CGAUCUG,-0.795
25,AGCGCGC,-0.282

row,Sequence,RNAcompete 7-mer binding Z-score
1,GACGGGU,2.37
2,GGUGGUG,3.25
3,GAAGGCA,2.46
4,CGUGGGC,2.21
5,UAGGGUG,4.51
6,CUGAUAA,-0.566
7,GAUGGGG,4
8,UGGGGGC,3.18
9,AAUUGGG,2.6
10,UGACGCA,-0.107
11,UGAGCGG,2.06
12,UGGCACA,0.497
13,GUUGCCG,-0.216
14,GGUAGAG,3.68
15,AGGUAGA,2.42
16,AUGACUA,-0.347
17,CGGGUAU,1.39
18,UAGGGGU,3.84
19,GGACAGU,1.01
20,AGGGUUG,3.34
21,AUGCGCG,-0.0889
22,AAGGGAC,3.43
23,GGAGGAU,2.27
24,GAGGGUG,3.5
25,GGGUGCA,3

row,Sequence,RNAcompete 7-mer binding Z-score
1,UGCUUGC,-0.73
2,AAAGGGC,2.89
3,UAAGGGA,3.09
4,UGGAUAG,2.3
5,AGCAGAA,0.701
6,UCUAGCA,-0.712
7,CGGAAUG,1.33
8,CCACUCG,-0.73
9,ACGCUUU,-0.865
10,AAGGGGG,3.91
11,CGAACGC,-0.256
12,GCCACUU,-0.992
13,AUAAGUU,-0.249
14,AACGGGU,3.25
15,CCGUCGC,-0.752
16,AAUGGGU,4.1
17,UGUGGAA,1.47
18,AUAGAGG,1.79
19,AUGGGUA,3.71
20,GUGGCCA,0.403
21,CAUAGGA,0.756
22,GAGGUGC,1.65
23,GGAACGG,4.03
24,CCAGGGA,1.51
25,UUCCAGA,-0.519

row,Sequence,RNAcompete 7-mer binding Z-score
1,UGAAAUU,-0.686
2,UGAUCCA,-0.515
3,CAGUGGG,2.93
4,CGUCUUU,-0.613
5,UUGCGGU,-0.0161
6,UACACCC,-0.77
7,AAUAGAG,0.742
8,AUGGGAG,3.64
9,CUGGGGU,1.79
10,UAGGGUA,4.16
11,GUUGCCU,-0.613
12,CGUGGAA,1.29
13,UAAAGGG,2.65
14,UGUAACU,-0.358
15,CCGUUUU,-1.01
16,GGUCAGC,0.716
17,UGGGUAG,3.34
18,CGGAUCA,0.578
19,UGAAGCG,0.581
20,CGGGGAG,2.54
21,CGCAUUC,-0.723
22,GAAGGAG,4.52
23,UGUAAAG,0.257
24,CGGGGUU,2.23
25,AUAAGGG,3.85

row,Sequence,RNAcompete 7-mer binding Z-score
1,CGGGUGC,1.94
2,AGUUCAA,-0.311
3,UUAGGGG,2.07
4,AGGAGGG,3.31
5,AAUGGCG,2.02
6,GAAGUGU,1.09
7,ACGCAAC,-0.479
8,AUCACCU,-0.876
9,GGGUCUG,0.993
10,UCAACGC,-0.584
11,GUGGGAC,2.4
12,UAAGGGC,1.51
13,AAAUGGU,2.73
14,AGGUGAU,1.62
15,AGAACGG,1.84
16,ACAUGGA,1.76
17,GCUAAUA,-0.282
18,GGGGUAC,2.82
19,GGGGGGA,2.69
20,AUGGGGC,2.6
21,UAAGCCA,-0.712
22,AUCUUGG,-0.311
23,AGUCGAC,0.00944
24,CCAUAGA,-0.464
25,CGAGGUA,1.8

row,Sequence,RNAcompete 7-mer binding Z-score
1,GUUAGGC,1.25
2,AAAAUGG,2.68
3,GGAUCAA,1.19
4,UGAUUGA,0.00216
5,GGGGUAU,2.98
6,CCGCUAG,-0.588
7,CGGGUAA,1.81
8,UUCCUGA,-0.763
9,CAAUGGU,1.25
10,UAGGCUA,0.392
11,GUCAGGG,1.81
12,UCUGUUA,-0.795
13,GGGUGGC,2.45
14,UCGUAAG,-0.326
15,GAGGAAG,3.52
16,AUGGAAA,2.62
17,GGGAACA,3.06
18,UGCGUGA,0.381
19,CAAGGGU,2.85
20,AGCUUCG,-0.795
21,UGGGGAG,3.37
22,UGUUGUU,-0.286
23,AUCGGUG,0.691
24,AGGUAGC,0.862
25,UGAGGUA,1.87

row,Sequence,RNAcompete 7-mer binding Z-score
1,UGUAGAG,0.978
2,GUAGUCU,-0.256
3,UGAUGGU,1.26
4,GAGAUGU,0.392
5,CAUUCUC,-0.857
6,UGGUAGA,1.89
7,AGGUUAC,0.538
8,GGUUGGG,4.42
9,AGAAAAU,0.0859
10,GACUGUG,-0.198
11,GUGUAAG,1.28
12,UCAUGGG,1.19
13,GGAAGGU,3.94
14,GUUGGGA,3.05
15,CUCGGGA,0.228
16,GCAGCCC,-0.497
17,GGAAUGG,4.19
18,CGGGUGU,1.83
19,CUGGGCG,1.05
20,AUCUACU,-0.806
21,GAUCGUU,-0.464
22,UACGGGU,2.02
23,ACGGGUC,1.42
24,CCCCUCG,-0.573
25,GGGGUUC,1.83

row,Sequence,RNAcompete 7-mer binding Z-score
1,GAAUCUG,-0.632
2,AGGGUGG,3.88
3,CAAUGCA,-0.362
4,GUCUCUC,-0.719
5,CGACGUG,0.25
6,GCAGGAU,1.22
7,CCGGGGG,1.4
8,AAAGGGG,4.22
9,ACCCUCA,-0.846
10,GAACAGG,3.18
11,ACCAGUC,-0.602
12,GGUGGAG,3.9
13,GUCCUGC,-0.606
14,UGGGUUG,2.56
15,AUAGGGU,4.33
16,CACAAGA,-0.391
17,UCCCGUU,-0.799
18,GAACCUG,-0.683
19,GGGCCCA,-0.151
20,UUGAGGG,3.15
21,AUUCGGA,0.243
22,GAGCGGU,1.51
23,CGGAGGC,1.24
24,GAUGAGU,1.01
25,ACGUAUA,-0.198

row,Sequence,RNAcompete 7-mer binding Z-score
1,AGGGAUA,4.38
2,ACAGAUU,-0.242
3,UGGAAAG,2.78
4,AAGGGGC,3.1
5,CAUAGGG,2.13
6,CAGGUGA,1.54
7,CUUGGGG,1.13
8,CUUACAA,-0.785
9,GAUCGGA,0.785
10,CUAAUGC,-0.795
11,AAGAUUU,-0.588
12,GUUGCAU,-0.227
13,UACCCCG,-0.551
14,GGGUUGA,3.53
15,AAGGAGU,3.12
16,GUUCUCU,-0.788
17,GAGGGCU,1.27
18,AGGGGAA,3.56
19,AAAGGAG,3.75
20,GGGUGUG,3.51
21,UUGGGCG,2.45
22,GUAGGAC,1.86
23,AGUGGAA,3.21
24,AGGUAUG,1.95
25,GGAGGGU,3.8

row,Sequence,RNAcompete 7-mer binding Z-score
1,GAUUCCA,-0.519
2,AUGGCGU,0.705
3,ACGGUGG,2.73
4,GAUGGAG,3.16
5,CAAUAGG,1.3
6,CGGGUUU,1.01
7,CAUGGGU,2.58
8,CUUUCGC,-0.967
9,UGGUAGG,3.16
10,UGGAGAG,2.12
11,GGAGGGC,3.27
12,GUGGAAC,1.73
13,UGGGGAC,2.28
14,AGGGUCU,0.559
15,GGAGUGG,4.61
16,GUGGGAG,3.99
17,GGCGGGU,2.57

# — the supplement of paper PMC5499739
